Unmarked numbers belong to inactive results.
Tested on: Vero E6 infected with SARS-CoV-2
Assay: inhibition of SARS-CoV-2 cytopathic effect; higher = more antiviral protection, active = above 15
Details: 48 h

| Structure (SMILES) | inhibition of SARS-CoV-2 cytopathic effect (1 nM) [%] | inhibition of SARS-CoV-2 cytopathic effect (8.33 nM) [%] | inhibition of SARS-CoV-2 cytopathic effect (100 nM) [%] | inhibition of SARS-CoV-2 cytopathic effect (833.33 nM) [%] | inhibition of SARS-CoV-2 cytopathic effect (10000 nM) |
| --- | --- | --- | --- | --- | --- |
| COC[C@@H](NC(C)=O)C(=O)NCc1ccccc1 [Lacosamide] | -11.7 | -10.6 | -8.79 | -10.4 | -12.7% |
| CCOC(=O)[C@H](Cc1ccccc1)NC(=O)c1cc(Cl)c(OCCN2CCN(C)CC2)c(Cl)c1O | -1.93 | 1.91 | 0.81 | -1.07 | 2.79% |
| C#CC[C@H](c1nc2cc(Cl)ccc2c(=O)n1Nc1ccccc1)N(CCCN)C(=O)c1cccc(Cl)c1F | -0.8 | -0.99 | 0.22 | 1.38 | -9.07% |
| COc1ccc(CNCc2cccc3ccccc23)cc1 | -2.74 | -2.35 | -0.58 | -2.06 | -0.83% |
| CCc1c(O)cc(O)c(C(=O)c2ccc(OCCN3CCOCC3)c(OC)c2)c1CC(=O)N(CCOC)CCOC | -1.17 | -2.57 | -1.95 | -1.17 | 0.48% |
| COc1cc2c(cc1OC)CC(=O)N(CCCN(C)C[C@H]1Cc3cc(OC)c(OC)cc31)CC2 [ivabradine] | -0.16 | -0.37 | -0.32 | -1.75 | -1.11% |
| Nc1ncc(Cc2ccc(Br)cc2)s1 | -0.22 | 1.1 | 2.74 | 2.26 | 2.73% |
| COC(=O)/C=C/c1cccc(N(Cc2ccc(-c3ccc(N(C)C)cc3)cc2)C(=O)C2CCCCC2)c1 [fexaramine] | -0.19 | 0.37 | -0.24 | 2.29 | 1.78% |
| O=[N+]([O-])c1c(Nc2cc(F)cc(Cl)c2)ccc2nonc12 | 1.7 | 2.32 | 1.45 | -0.1 | 2.66% |
| Nc1ccc(C(=O)O)cc1 [potassium-p-aminobenzoate] | -5.31 | -2.38 | -5.27 | -0.2 | -5% |
| O=S(=O)(NCC1CC1)c1ccc(Nc2nccc(N3CCCc4cc(O)ccc43)n2)cc1 [pyrintegrin] | 2.46 | 5.45 | 4.41 | 14.1 | 36% (active) |
| O=C1c2cccnc2OC[C@@H]2CCCN12 | 0.83 | 1.33 | 0.65 | 0.64 | -2.21% |
| COC(=O)Nc1nc2cc(C(=O)c3ccccc3)ccc2[nH]1 [mebendazole] | -1.33 | 0.93 | -0.07 | 0.95 | 0.89% |
| NCC(=O)N[C@@H](CCC(N)=O)C(=O)O | 0.35 | -1.25 | -2.03 | 2.57 | -2.42% |
| O=C1Nc2ccccc2C2(CCN(CCc3ccc(C(F)(F)F)cc3)CC2)O1 | -1.89 | -4.51 | -1.41 | -2.49 | -3.73% |
| CC(C)(C)C[C@@H]1N[C@@H](C(=O)N[C@H]2CC[C@H](O)CC2)[C@H](c2cccc(Cl)c2F)[C@]12C(=O)Nc1cc(Cl)ccc12 | -4.12 | -2.43 | -7.89 | 2.65 | 2.37% |
| COc1ccc(-c2cc3c(C)nc(N)nc3n([C@H]3CC[C@H](OCCO)CC3)c2=O)cn1 | -0.21 | 2.83 | 0.43 | -10.1 | -10.3% |
| Cc1ccc2c(c1)=C(c1ccccc1)C(C1=NN(C(=O)CCC(=O)O)C(c3ccc(Br)cc3)C1)C(=O)N=2 (stereo not given) | -0.42 | -0.1 | 2.84 | 3.61 | 0.79% |
| O=c1[nH]cnc2c1cnn2[C@@H]1O[C@H](CO)[C@@H](O)[C@H]1O [allopurinol-riboside] | 0.99 | 0.92 | 2.88 | 0.52 | 1.75% |
